This is part of a sample that, as a whole, favours compounds with a hit. Of some 83,000 tested, about 20% had one in any assay.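 Growth was measured after 48 h exposure to one concentration of compound in 96-well plates. Values under 10 count as active.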 Unmarked numbers belong to inactive results. Activity calls are given as the source filed them.
Columns and labels:
Assay in all cases: NCI-60 one-dose screen, 48 h (100 = growth as untreated, 0 = no growth, -100 = all killed)
NCI-H23 lung = conditions: 10 µM unless noted
NCI-H322M lung = conditions: 10 µM unless noted
HOP-62 NSCLC = conditions: 10 µM unless noted
NCI-H460 lung = conditions: 10 µM unless noted
HOP-92 NSCLC = conditions: 10 µM unless noted
A549/ATCC NSCLC = conditions: 10 µM unless noted
786-0 renal = conditions: 10 µM unless noted
COLO 205 colon = conditions: 10 µM unless noted
DU-145 prostate = conditions: 10 µM unless noted
K-562 leukemia = conditions: 10 µM unless noted
MALME-3M melanoma = conditions: 10 µM unless noted
MDA-MB-231 breast = conditions: 10 µM unless noted
RXF 393 renal = conditions: 10 µM unless noted
SF-268 CNS = conditions: 10 µM unless noted
SF-295 CNS = conditions: 10 µM unless noted
SF-539 CNS = conditions: 10 µM unless noted
UACC-257 melanoma = conditions: 10 µM unless noted
M14 melanoma = conditions: 10 µM unless noted
NCI-H522 lung = conditions: 10 µM

| SMILES | growth (NCI-H23 lung) | growth (NCI-H322M lung) | growth (HOP-62 NSCLC) | growth (NCI-H460 lung) | growth (HOP-92 NSCLC) | growth (A549/ATCC NSCLC) [%] | growth (786-0 renal) | growth (COLO 205 colon) | growth (DU-145 prostate) | growth (K-562 leukemia) | growth (MALME-3M melanoma) | growth (MDA-MB-231 breast) | growth (RXF 393 renal) | growth (SF-268 CNS) | growth (SF-295 CNS) | growth (SF-539 CNS) | growth (UACC-257 melanoma) | growth (M14 melanoma) | growth (NCI-H522 lung) |
| --- | --- | --- | --- | --- | --- | --- | --- | --- | --- | --- | --- | --- | --- | --- | --- | --- | --- | --- | --- |
| N#Cc1c(-c2ccccc2)cc(-c2ccccc2)n(CCCCCCC(=O)O)c1=O | 96.7% | 96.5% | 94.4% | 102% | 125% | 102 | 105% | 111% | 116% | 94.3% | 94.5% | 94.8% | 92.7% | 97.8% | 94.1% | 97.4% | 109% | 101% | – |
| C[C@H]1O[C@@H](O[C@H]2[C@@H](O)C[C@H](O[C@H]3[C@@H](O)C[C@H](O[C@H]4CC[C@]5(C)C6CC[C@]7(C)[C@@H](C8=CC(=O)OC8)CC[C@]7(O)C6CC[C@@H]5C4)O[C@@H]3C)O[C@@H]2C)C[C@H](O)[C@@H]1O (some centres undefined) | -47.5% (active) | -84.9% (active) | -100% (active) | -97.3% (active) | -29.3% (active) | – | -93.4% (active) | -92.6% (active) | -100% (active) | -45% (active) | -63.9% (active) | -48.6% (active) | -27.1% (active) | -100% (active) | -98.2% (active) | -94.6% (active) | -100% (active) | -81.1% (active) | – |
| CC(C)=CCNc1ncnc2c1ncn2C1OC(COP(=O)(O)O)C(O)C1O (centres undefined) | 57.8% | 41.1% | 46.1% | – | 74.5% | – | 43.3% | 63% | 4.87% (active) | 16.1% | 68.5% | 5.56% (active) | – | 59.9% | 25.6% | 52% | 94.1% | 50.5% | 9.55% (active) |
| Cn1cnc([N+](=O)[O-])c1Sc1nc(N)nc2nc[nH]c12 | 52.9% | 77.3% | 22.8% | 20.6% | -3.12% (active) | – | 14.6% | 96.9% | 25.7% | 4.56% (active) | 68.8% | 29.6% | 44.8% | 29% | -2.69% (active) | 16.4% | 45.3% | 14.4% | 41.3% |
| COc1cc(C2CC(C3C(=O)N(C)C(=O)N(C)C3=O)=NN2C=O)cc(OC)c1OC (centres undefined) | 97.3% | 91.2% | 73.5% | 99.9% | 105% | 75.1 | 108% | 98.7% | 111% | 88% | 109% | 103% | 109% | 102% | 98.1% | 104% | 78.3% | 84% | – |
| CC(=O)N1N=C(c2ccc(C(F)(F)F)cc2)CC1c1ccc2c(c1)OCO2 (centres undefined) | 79.2% | 84.8% | 102% | 85% | 77.5% | 91.2 | 87.4% | 100% | 113% | 73.8% | – | 82.3% | 107% | 104% | 67.1% | 101% | 102% | 69.7% | – |
| C#C[C@]1(O)CCC2C3CCc4cc(O)ccc4C3CC[C@@]21C (some centres undefined) | 62.4% | 81.4% | 35.4% | 17.5% | 75.3% | – | 44.3% | 41.1% | 60.8% | 12.7% | 43% | 66.7% | 51.5% | 47.7% | 22.6% | 21% | 75.2% | 20.4% | 10.6% |
| COc1ccc([N+](=O)[O-])c(S(=O)(=O)c2ccc(Cl)cc2)n1 | 81.9% | 106% | 95.2% | – | 63.1% | 99.2 | 70.1% | 25.2% | 93.2% | 7.72% (active) | 11.8% | 68.1% | – | 92.4% | 95.3% | 82.8% | 94.9% | 60.5% | – |
| Cc1ccc(S(=O)(=O)N2CCN(C(=O)CSc3nc4ccc(C)cc4[nH]3)CC2)cc1 | 105% | 116% | 106% | – | 96.6% | – | 107% | 143% | 109% | 74.8% | 126% | 92.3% | – | 101% | 159% | 110% | 63.4% | 101% | 97.2% |
